Measurements reported in PubChem BioAssay (Tox21).
Results filed as inconclusive are left out. Activity calls are given as the source filed them. Unless noted, calls come from the whole dose curve; as a rule, active = well fitted curve in the direction sought with a large enough effect in the repeat runs; inconclusive = weak or mixed curves; inactive = no such curve, though single readings can be large; an effect the other way counts as inactive or inconclusive.

Assays:
[1] = qHTS assay to identify small molecule agonists of the peroxisome proliferator-activated receptor delta (PPARd) signaling pathway - cell viability counter screen (AID 743211); note: % is set by controls: 0 for no effect and ±100 for the full control effect; nearly all actives have a fitted effect of over 55% in size
Procedure, shortened: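 Luminescent ATP viability assay (CellTiter-Glo, 30 min RT) in UAS-bla HEK293H cells carrying the PPAR delta reporter construct, 3000 cells/well, after a 17 h compound treatment at 37 C.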

[2] = molecular target: Peroxisome proliferator-activated receptor delta (Homo sapiens) (UniProt Q03181); assay: qHTS assay to identify small molecule agonists of the peroxisome proliferator-activated receptor delta (PPARd) signaling pathway (AID 743212; calls by dose curve;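 note: HEK293H cells with PPARd UAS beta-lactamase reporter GeneBLAzer system; % is set by controls: 0 for no effect and ±100 for the full control effect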)
Sequence of Peroxisome proliferator-activated receptor delta (Homo sapiens) (Q03181 whole entry, looked up): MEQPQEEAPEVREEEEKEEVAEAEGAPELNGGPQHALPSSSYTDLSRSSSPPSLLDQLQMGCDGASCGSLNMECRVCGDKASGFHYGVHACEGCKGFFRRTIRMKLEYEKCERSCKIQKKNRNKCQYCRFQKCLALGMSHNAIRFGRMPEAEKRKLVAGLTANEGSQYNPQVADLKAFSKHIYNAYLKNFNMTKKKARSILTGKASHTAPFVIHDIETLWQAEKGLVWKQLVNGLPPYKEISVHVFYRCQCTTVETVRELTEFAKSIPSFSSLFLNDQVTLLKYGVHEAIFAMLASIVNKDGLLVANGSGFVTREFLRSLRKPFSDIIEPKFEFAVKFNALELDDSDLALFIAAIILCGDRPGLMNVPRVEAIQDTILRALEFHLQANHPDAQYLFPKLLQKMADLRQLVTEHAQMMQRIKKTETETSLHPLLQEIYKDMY
Procedure, shortened: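 Beta-lactamase reporter readout: a ratiometric FRET signal from the LiveBLAzer substrate after 2 h at room temperature. Compound exposure at 37 °C in PPARδ-bla HEK293H cells driven by an upstream activator sequence.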

[3] = qHTS assay to identify small molecule antagonists of the peroxisome proliferator-activated receptor delta (PPARd) signaling pathway - cell viability counter screen (AID 743213); note: % is set by controls: 0 for no effect and ±100 for the full control effect; nearly all actives have a fitted effect of over 50% in size
Procedure, shortened: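 Agonist-stimulated (L165041, 300 nM final) HEK293H PPARd UAS-bla cells are exposed to compounds for 17 h at 37 C, and ATP-based luminescence (CellTiter-Glo) from the same wells reports cytotoxicity.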

[4] = qHTS assay to identify small molecule antagonists of the farnesoid-X-receptor (FXR) signaling pathway - cell viability counter screen (AID 743221; active = well fitted cell-killing curve with a large enough effect in the repeat runs, not every such curve was filed as active; note: % is set by controls: 0 for no effect and ±100 for the full control effect; nearly all actives have a fitted effect of over 50% in size)
Procedure, shortened: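 In GeneBLAzer FXR-UAS-bla HEK 293T cells stimulated with 50 uM chenodeoxycholic acid (final), compounds acted for 16 h at 37 C. Viability was assessed afterwards by CellTiter-Glo luminescence.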

[5] = molecular target: Vitamin D3 receptor (Homo sapiens) (UniProt P11473); assay: qHTS assay to identify small molecule agonists of the vitamin D receptor (VDR) signaling pathway (AID 743222; calls by dose curve; note: % is set by controls: 0 for no effect and ±100 for the full control effect)
Sequence of Vitamin D3 receptor (Homo sapiens) (P11473 whole entry, looked up): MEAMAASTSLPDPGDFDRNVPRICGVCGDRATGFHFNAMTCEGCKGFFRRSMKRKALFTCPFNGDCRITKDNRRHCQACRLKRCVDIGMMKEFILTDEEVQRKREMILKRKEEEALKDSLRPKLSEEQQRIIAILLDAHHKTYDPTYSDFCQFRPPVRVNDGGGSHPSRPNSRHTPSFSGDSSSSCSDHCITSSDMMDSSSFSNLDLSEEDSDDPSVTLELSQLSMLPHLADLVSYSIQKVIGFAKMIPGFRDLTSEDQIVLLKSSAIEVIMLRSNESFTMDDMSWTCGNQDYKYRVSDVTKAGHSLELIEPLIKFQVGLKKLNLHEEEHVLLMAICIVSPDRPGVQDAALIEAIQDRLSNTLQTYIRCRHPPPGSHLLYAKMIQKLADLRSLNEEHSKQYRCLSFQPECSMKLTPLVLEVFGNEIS
Procedure, shortened: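 Agonist mode, beta-lactamase reporter: fluorescence from LiveBLAzer B/G FRET substrate (2 h, room temperature) read after 16 h compound treatment at 37 C of VDR-bla cells, which were pre-incubated 4 h after seeding.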

[6] = molecular target: Vitamin D3 receptor (Homo sapiens) (UniProt P11473); assay: qHTS assay to identify small molecule antagonists of the vitamin D receptor (VDR) signaling pathway (AID 743223; active = well fitted inhibition curve with a large enough effect in the signal ratio in the repeat runs, not every such curve was filed as active; the % refers to the signal ratio; note: % is set by controls: 0 for no effect and ±100 for the full control effect)
Procedure, shortened: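 Agonist 1alpha,25-dihydroxyvitamin D3 (3 nM in well) was added with each compound to VDR-bla cells preincubated 4 h. Cells stood 16 h at 37C, then FRET substrate 2 h at room temperature; fluorescence intensity recorded.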

[7] = qHTS assay to identify small molecule antagonists of the vitamin D receptor (VDR) signaling pathway - cell viability counter screen (AID 743225); note: % is set by controls: 0 for no effect and ±100 for the full control effect; nearly all actives have a fitted effect of over 50% in size
Procedure, shortened: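 Luminescent cell viability (CellTiter-Glo) in VDR-bla HEK 293T cells after 16 h compound exposure at 37C in the presence of 3 nM final 1-alpha,25-dihydroxy vitamin D3.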

[8] = qHTS assay to identify small molecule agonists of the NFkB signaling pathway (AID 1159509; active = well fitted curve in the direction sought with a large enough effect in the signal ratio in the repeat runs, not every such curve was filed as active; the % refers to the signal ratio; note: series mostly up to about 61 µM; % is set by controls: 0 for no effect and ±100 for the full control effect)
Procedure, shortened: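 Pathway activation was measured in ME-180 cells stably expressing beta-lactamase under NF-kB response element control. Substrate cleavage was read as the 460/530 nm emission shift after 5 hr compound incubation.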

[9] = qHTS assay to identify small molecule agonists of the endoplasmic reticulum stress response signaling pathway (AID 1159516; active = well fitted activation curve with a large enough effect in the signal ratio in the repeat runs, not every such curve was filed as active; the % refers to the signal ratio; note: % is set by controls: 0 for no effect and ±100 for the full control effect)
Procedure, shortened: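 Ratiometric FRET readout (405 nm excitation; 460 and 530 nm emission) of a beta-lactamase gene driven by the ER stress response element, after 2 hr substrate loading. HeLa ESRE-bla cells were seeded overnight and treated with compounds for only 5 hr at 37 C.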

[10] = qHTS assay to identify small molecule agonists of the endoplasmic reticulum stress response signaling pathway - cell viability counter screen (AID 1159517; calls by dose curve; note: series mostly up to about 61 µM; % is set by controls: 0 for no effect and ±100 for the full control effect; nearly all actives have a fitted effect of over 50% in size)
Procedure, shortened: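 ESRE-bla HeLa cells (1,500/well) were plated overnight at 37 C and exposed to compounds for 5 hr. After the 2 hr beta-lactamase substrate read, CellTiter-Glo went into the same wells, and luminescence was read after 30 min at room temperature.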

[11] = qHTS assay to identify small molecule antagonists of the retinoid-related orphan receptor gamma (ROR-gamma) signaling pathway - cell viability counter screen (AID 1159520)
Procedure, shortened: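 Cytotoxicity was read from cellular ATP (CellTiter-Glo luminescence) after 16 hr at 37 C with 1 uM doxycycline induction. The inducer was added 2 hr after compound transfer to Tet-on ROR gamma CHO cells.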

[12] = molecular target: Nuclear receptor ROR-gamma (Homo sapiens) (UniProt P51449); assay: qHTS assay to identify small molecule antagonists of the retinoid-related orphan receptor gamma (ROR-gamma) signaling pathway (AID 1159521)
Procedure, shortened: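 CHO cells expressing RORγ under a TET-on promoter, luciferase under RORE control. Dox 1 uM final, 16 h; compounds added 2 h prior. Luminescence decrease measured.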

[13] = qHTS assay to identify small molecule agonists of the AP-1 signaling pathway - cell viability counter screen (AID 1159525; calls by dose curve; note: nearly all actives have a fitted effect of over 55% in size)
Procedure, shortened: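 Intracellular ATP by Cell Titer Glo luminescence (30 min, RT) in the same ME-180 AP-1-bla wells after the 5 h compound exposure at 37 °C. Normalised to tetra n-octyl ammonium bromide and DMSO controls.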

[14] = qHTS assay to identify small molecule agonists of the AP-1 signaling pathway (AID 1159526; calls by dose curve; note: % is set by controls: 0 for no effect and ±100 for the full control effect)
[15] = molecular target: Peroxisome proliferator-activated receptor delta (Homo sapiens) (UniProt Q03181); assay: qHTS assay to identify small molecule antagonists of the peroxisome proliferator-activated receptor delta (PPARd) signaling pathway (AID 743215; active = well fitted inhibition curve with a large enough effect in the signal ratio in the repeat runs, not every such curve was filed as active; the % refers to the signal ratio)
Procedure, shortened: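 Agonist L165041 (300 nM final) added with compound to PPARd-bla HEK293H UAS-bla reporter cells; 17 h incubation at 37 C. Read-out: LiveBLAzer FRET substrate, 2 h at room temperature, fluorescence intensity.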

[16] = molecular target: Bile acid receptor (Homo sapiens) (UniProt Q96RI1); assay: qHTS assay to identify small molecule antagonists of the farnesoid-X-receptor (FXR) signaling pathway (AID 743217; active = well fitted inhibition curve with a large enough effect in the signal ratio in the repeat runs, not every such curve was filed as active; the % refers to the signal ratio; note: % is set by controls: 0 for no effect and ±100 for the full control effect)
Sequence of Bile acid receptor (Homo sapiens) (Q96RI1 whole entry, looked up): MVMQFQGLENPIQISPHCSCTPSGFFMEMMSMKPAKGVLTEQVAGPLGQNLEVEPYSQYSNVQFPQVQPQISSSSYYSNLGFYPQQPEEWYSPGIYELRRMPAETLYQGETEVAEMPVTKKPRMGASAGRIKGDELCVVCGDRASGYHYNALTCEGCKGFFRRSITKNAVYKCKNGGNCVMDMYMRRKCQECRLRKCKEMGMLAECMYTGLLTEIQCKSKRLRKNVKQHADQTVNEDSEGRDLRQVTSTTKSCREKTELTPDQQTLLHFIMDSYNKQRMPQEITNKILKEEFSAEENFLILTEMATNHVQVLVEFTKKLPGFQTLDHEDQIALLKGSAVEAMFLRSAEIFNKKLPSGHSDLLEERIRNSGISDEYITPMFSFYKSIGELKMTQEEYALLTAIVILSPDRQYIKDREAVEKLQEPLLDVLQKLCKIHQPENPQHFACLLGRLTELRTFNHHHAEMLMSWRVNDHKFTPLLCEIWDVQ
Procedure, shortened: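 Antagonist mode: chenodeoxycholic acid at 50 uM final stimulates a UAS-driven beta-lactamase reporter in HEK 293T FXR-bla cells during 16 h, 37C compound exposure. Read-out is FRET substrate fluorescence after 2 h at room temperature.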

[17] = qHTS assay to identify small molecule agonists of the farnesoid-X-receptor (FXR) signaling pathway - cell viability counter screen (AID 743218); note: % is set by controls: 0 for no effect and ±100 for the full control effect; nearly all actives have a fitted effect of over 45% in size
Procedure, shortened: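 Viability counter screen in the same wells: CellTiter-Glo luminescence, 30 min room-temperature incubation, measured after the beta-lactamase read. Cells were GeneBLAzer FXR-UAS-bla HEK 293T, compound-treated 16 h at 37C.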

[18] = molecular target: Bile acid receptor (Homo sapiens) (UniProt Q96RI1); assay: qHTS assay to identify small molecule agonists of the farnesoid-X-receptor (FXR) signaling pathway (AID 743220; active = well fitted activation curve with a large enough effect in the signal ratio in the repeat runs, not every such curve was filed as active; the % refers to the signal ratio; note: potency is the fitted concentration of half-maximal effect)
Procedure, shortened: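 FXR-UAS-bla HEK 293T cells carrying a UAS-driven beta-lactamase reporter were plated for 5 h at 37C/5% CO2, then exposed to DMSO-dissolved Tox21 10K compounds for 16 h at 37C. A LiveBLAzer B/G FRET substrate was loaded for 2 h at room temperature before fluorescence reading.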

[19] = qHTS assay to identify small molecule agonists of the vitamin D receptor (VDR) signaling pathway - cell viability counter screen (AID 743224)
Procedure, shortened: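 Counter screen run in the same wells as the VDR-bla reporter assay: CellTiter-Glo luminescence, 30 min at room temperature, after 16 h compound treatment at 37C of cells pre-plated for 4 h.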

[20] = qHTS assay to identify small molecule agonists of the NFkB signaling pathway - cell viability counter screen (AID 1159515; calls by dose curve; note: series mostly up to about 61 µM; % is set by controls: 0 for no effect and ±100 for the full control effect; nearly all actives have a fitted effect of over 55% in size)
Procedure, shortened: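 Read by CellTiter-Glo luminescence (30 min, room temperature) in the wells also used for the beta-lactamase FRET read. ME-180 NFkB-bla cells at 2,000 per well were plated overnight, then exposed to compound for 5 hr at 37 C.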

CCOCCOCCOCC
inactive: outcome [1] | outcome [2] | outcome [3] | outcome [4] | outcome [5] | outcome [6] | outcome [7] | outcome [8] | outcome [9] | Potency [10] | outcome [11] | outcome [12] | outcome [13] | outcome [14]

CCCCCCCC/C=C\CCCCCCCC(=O)OCCCC
inactive: outcome [1] | outcome [2] | outcome [3] | outcome [15] | Potency [16] | Potency [17] | Potency [18] | outcome [4] | outcome [5] | Potency [19] | outcome [7] | outcome [8] | outcome [9] | Potency [10] | activity change, negative = inhibition [12] 12% [at 19 µM] | viability change, negative = cytotoxic [13] -3.05% [at 15.8 µM] | activation [14] -1.59% [at 15.8 µM]

COc1ccc2c(c1OC)C(=O)O[C@@H]2[C@H]1c2c(cc3c(c2OC)OCO3)CCN1C
inactive: outcome [1] | outcome [2] | Potency [17] | outcome [4] | outcome [5] | Potency [19] | outcome [7] | outcome [8] | outcome [9] | Potency [10] | outcome [11] | outcome [12] | outcome [14]

CCCN1C[C@H](CSC)C[C@@H]2c3cccc4[nH]cc(c34)C[C@H]21
inactive: outcome [2] | outcome [15] | outcome [4] | outcome [5] | outcome [6] | Potency [19] | outcome [7] | outcome [8] | outcome [9] | Potency [10] | outcome [11] | outcome [12] | outcome [13] | outcome [14]

CC(C)N(c1ccccc1)C(C)C
inactive: outcome [1] | outcome [2] | outcome [3] | outcome [15] | Potency [17] | outcome [4] | outcome [5] | Potency [19] | outcome [8] | Potency [10] | outcome [11] | outcome [12] | outcome [13] | outcome [14]

O=C(O)c1ccc(Cl)cc1Cl
inactive: outcome [1] | outcome [2] | outcome [3] | outcome [15] | Potency [16] | Potency [17] | Potency [18] | outcome [4] | outcome [5] | outcome [6] | outcome [7] | outcome [8] | outcome [9] | Potency [10] | outcome [12] | outcome [13] | outcome [14]

C[Si](C)(C)C
inactive: outcome [1] | outcome [2] | outcome [15] | Potency [17] | outcome [4] | outcome [5] | outcome [6] | Potency [19] | outcome [7] | outcome [8] | outcome [9] | Potency [10] | outcome [11] | outcome [12] | outcome [13] | outcome [14]

CC(=O)c1ccc2c(c1)Cc1ccccc1-2
inactive: outcome [1] | outcome [2] | outcome [3] | outcome [15] | Potency [16] | Potency [17] | Potency [18] | outcome [4] | outcome [5] | Potency [19] | outcome [7] | outcome [8] | outcome [9] | Potency [10] | outcome [12] | outcome [13] | outcome [14]

CCOc1cc(NC(C)=O)ccc1C(=O)OC
inactive: outcome [1] | outcome [2] | outcome [3] | outcome [15] | Potency [16] | Potency [18] | outcome [4] | Potency [19] | outcome [7] | outcome [8] | outcome [9] | Potency [10] | outcome [12] | outcome [13] | outcome [14]

ClCCCl
inactive: outcome [1] | outcome [2] | outcome [3] | outcome [15] | outcome [4] | outcome [5] | outcome [6] | Potency [19] | outcome [7] | outcome [8] | outcome [9] | Potency [10] | outcome [11] | outcome [12] | outcome [13] | outcome [14]

COc1ccc2c(c1)C(=O)N(CCc1ccc(S(=O)(=O)NC(=O)NC3CCCCC3)cc1)C(=O)C2(C)C
active: Potency [18] 26.6 µM
inactive: outcome [1] | outcome [2] | outcome [3] | outcome [15] | Potency [17] | outcome [4] | outcome [6] | Potency [19] | outcome [8] | outcome [9] | Potency [10] | outcome [11] | outcome [12] | outcome [14]

CC(C)=O
inactive: outcome [1] | outcome [2] | outcome [3] | outcome [4] | outcome [5] | outcome [6] | outcome [8] | Potency [10] | outcome [11] | outcome [12] | outcome [14]

CC(CN)CC(C)(C)CCN (stereo not drawn)
inactive: outcome [1] | outcome [2] | outcome [3] | outcome [15] | Potency [16] | Potency [17] | Potency [18] | outcome [4] | outcome [5] | outcome [6] | Potency [19] | outcome [7] | outcome [8] | outcome [9] | Potency [10] | outcome [11] | outcome [12] | outcome [14]

COc1nccnc1NS(=O)(=O)c1ccc(N)cc1
inactive: outcome [1] | outcome [2] | outcome [3] | outcome [15] | Potency [16] | Potency [18] | outcome [4] | outcome [5] | outcome [6] | Potency [19] | outcome [7] | outcome [8] | outcome [9] | Potency [10] | outcome [11] | outcome [12] | outcome [13] | outcome [14]

Cc1[nH]cnc1-c1ccc(Cl)cc1
inactive: outcome [1] | outcome [2] | outcome [3] | outcome [15] | outcome [4] | Potency [19] | outcome [7] | outcome [8] | outcome [20] | outcome [11] | outcome [12] | outcome [14]

CCN1CCc2nc(N)oc2CC1
inactive: outcome [1] | outcome [2] | outcome [3] | outcome [15] | Potency [16] | Potency [17] | Potency [18] | outcome [4] | Potency [19] | outcome [7] | outcome [20] | outcome [9] | Potency [10] | outcome [11] | outcome [12] | outcome [13] | outcome [14]

CC(S)C(=O)NCC(=O)O (stereo not drawn)
inactive: outcome [1] | outcome [3] | outcome [4] | outcome [5] | outcome [6] | Potency [19] | outcome [7] | outcome [8] | outcome [9] | Potency [10] | outcome [11] | outcome [12] | outcome [13] | outcome [14]
